From PubChem BioAssay
Activity calls are given as the source filed them.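 Rule for the calls: active = compounds killing one labelled cell type while sparing the other, by normalised counts and ratio limits, not self-fluorescent; inactive = the rest.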

Test: EMT-state selective cytotoxicity in co-culture – imaging, PC-3E GFP, TEM4-18 mCherry, primary screen (AID 1345086);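 note: cells exposed to compound for 72 h before imaging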;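 for red/green cell ratio (normalised): normalised mesenchymal count divided by normalised epithelial count so high means epithelial killing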
Details: PC-3E GFP / TEM4-18 mCherry co-culture, imaging cell counts, at 1 µM; for red/green cell ratio (normalised): actives lie on both sides, counts scaled to control wells, 1 = unselective
[1] = measured here: epithelial PC-3E GFP cell survival
[2] = measured here: mesenchymal TEM4-18 mCherry cell survival

Nc1ccc(S(=O)(=O)Nc2ccc(Cl)nn2)cc1
red/green cell ratio (normalised): 1.19 (inactive)
normalised cell number [1]: 0.46
normalised cell number [2]: 0.54

O=C(CCBr)N1CCN(C(=O)CCBr)CC1
red/green cell ratio (normalised): 1.19 (inactive)
normalised cell number [1]: 1.07
normalised cell number [2]: 1.28

CCCCC1C(=O)N(c2ccccc2)N(c2ccc(O)cc2)C1=O (stereo not given)
red/green cell ratio (normalised): 1.01 (inactive)
normalised cell number [1]: 1.07
normalised cell number [2]: 1.08

O=C(O)CCC(=O)Nc1ccc(S(=O)(=O)Nc2nccs2)cc1
red/green cell ratio (normalised): 1.01 (inactive)
normalised cell number [1]: 1.11
normalised cell number [2]: 1.13

O=C1C(=O)c2ccccc2C(O)=C1C1CCC(c2ccc(Cl)cc2)CC1 (stereo not given)
red/green cell ratio (normalised): 0.91 (inactive)
normalised cell number [1]: 1.07
normalised cell number [2]: 0.98

NC(N)=NCCN1CCCCCCC1
red/green cell ratio (normalised): 1.06 (inactive)
normalised cell number [1]: 1.17
normalised cell number [2]: 1.23

COc1ccc(NS(=O)(=O)c2ccc(N)cc2)nn1
red/green cell ratio (normalised): 1.05 (inactive)
normalised cell number [1]: 0.94
normalised cell number [2]: 0.98

Cc1cc(O)cc(C)c1Cl
red/green cell ratio (normalised): 1.31 (inactive)
normalised cell number [1]: 0.7
normalised cell number [2]: 0.93

COc1cc(NS(=O)(=O)c2ccc(N)cc2)ncn1
red/green cell ratio (normalised): 1.16 (inactive)
normalised cell number [1]: 0.74
normalised cell number [2]: 0.86

CCCCOC(=O)c1ccc(N)cc1
red/green cell ratio (normalised): 1.07 (inactive)
normalised cell number [1]: 0.97
normalised cell number [2]: 1.04

CC(C)N=C(N)/N=C(\N)Nc1ccc(Cl)cc1
red/green cell ratio (normalised): 1.08 (inactive)
normalised cell number [1]: 1.11
normalised cell number [2]: 1.2

CN1Cc2c(N)cccc2C(c2ccccc2)C1 (stereo not given)
red/green cell ratio (normalised): 0.78 (inactive)
normalised cell number [1]: 1.16
normalised cell number [2]: 0.9

COc1ccc(C(=O)c2ccccc2)c(O)c1
red/green cell ratio (normalised): 0.94 (inactive)
normalised cell number [1]: 1.15
normalised cell number [2]: 1.08

CC(Cc1cccc(C(F)(F)F)c1)NCCOC(=O)c1ccccc1 (stereo not given)
red/green cell ratio (normalised): 0.76 (inactive)
normalised cell number [1]: 1.26
normalised cell number [2]: 0.95

CCCCNc1ccc(C(=O)OCCN(C)C)cc1
red/green cell ratio (normalised): 1.19 (inactive)
normalised cell number [1]: 1.07
normalised cell number [2]: 1.27

NC(=O)c1ccc([N+](=O)[O-])cc1Cl
red/green cell ratio (normalised): 1.37 (inactive)
normalised cell number [1]: 0.87
normalised cell number [2]: 1.19

CCOC(=O)c1ccc(N)cc1
red/green cell ratio (normalised): 1.23 (inactive)
normalised cell number [1]: 1.07
normalised cell number [2]: 1.31

NC[C@H]1O[C@H](O[C@H]2[C@H](O)[C@@H](O[C@H]3O[C@H](CO)[C@@H](O)[C@H](N)[C@H]3O)[C@H](N)C[C@@H]2N)[C@H](N)[C@@H](O)[C@@H]1O
red/green cell ratio (normalised): 1.19 (inactive)
normalised cell number [1]: 1.1
normalised cell number [2]: 1.31

Cc1nc2n(c(=O)c1CCN1CCC(c3noc4cc(F)ccc34)CC1)CCC[C@H]2O
red/green cell ratio (normalised): 1.17 (inactive)
normalised cell number [1]: 0.84
normalised cell number [2]: 0.98

Cc1c(N(C)C)c(=O)n(-c2ccccc2)n1C
red/green cell ratio (normalised): 0.85 (inactive)
normalised cell number [1]: 1.18
normalised cell number [2]: 1

CC1CCC(NC(=O)N(CCCl)N=O)CC1 (stereo not given)
red/green cell ratio (normalised): 1.17 (inactive)
normalised cell number [1]: 1.17
normalised cell number [2]: 1.37

CCN(CC)C(=O)c1cccc(C)c1
red/green cell ratio (normalised): 1.18 (inactive)
normalised cell number [1]: 1
normalised cell number [2]: 1.19

Cc1ccc(C(=O)C(C)CN2CCCCC2)cc1 (stereo not given)
red/green cell ratio (normalised): 1 (inactive)
normalised cell number [1]: 1
normalised cell number [2]: 1

CN(C)CCCN1c2ccccc2Sc2ccccc21
red/green cell ratio (normalised): 1.19 (inactive)
normalised cell number [1]: 1.03
normalised cell number [2]: 1.24

CC(=O)Nc1cccc(O)c1
red/green cell ratio (normalised): 0.95 (inactive)
normalised cell number [1]: 0.83
normalised cell number [2]: 0.79

Oc1cccc2[nH]ccc12
red/green cell ratio (normalised): 0.85 (inactive)
normalised cell number [1]: 1.31
normalised cell number [2]: 1.12

OC(CCN1CCCCC1)(c1ccccc1)c1ccccc1
red/green cell ratio (normalised): 0.87 (inactive)
normalised cell number [1]: 1.06
normalised cell number [2]: 0.92

Nc1ccc(S(=O)(=O)Nc2nccs2)cc1
red/green cell ratio (normalised): 1.36 (inactive)
normalised cell number [1]: 0.91
normalised cell number [2]: 1.24

CCCCCCc1ccc(O)cc1O
red/green cell ratio (normalised): 0.84 (inactive)
normalised cell number [1]: 1.14
normalised cell number [2]: 0.96

CCN(CCCc1ccccc1)CCCc1ccccc1
red/green cell ratio (normalised): 0.99 (inactive)
normalised cell number [1]: 1.13
normalised cell number [2]: 1.12

Cc1c(NC(=O)c2cccnc2)c(=O)n(-c2ccccc2)n1C
red/green cell ratio (normalised): 1.04 (inactive)
normalised cell number [1]: 1.05
normalised cell number [2]: 1.09

CCN(CC)CCOC(=O)C(c1ccccc1)c1ccccc1
red/green cell ratio (normalised): 1.2 (inactive)
normalised cell number [1]: 1.02
normalised cell number [2]: 1.22

CC(=O)Oc1cccc(O)c1
red/green cell ratio (normalised): 1.21 (inactive)
normalised cell number [1]: 1.1
normalised cell number [2]: 1.33

O=C(CCCN1CCN(c2ccccn2)CC1)c1ccc(F)cc1
red/green cell ratio (normalised): 1.1 (inactive)
normalised cell number [1]: 1.11
normalised cell number [2]: 1.22

O=C1NCC2(CCN(CCc3ccccc3)CC2)O1
red/green cell ratio (normalised): 0.97 (inactive)
normalised cell number [1]: 1.16
normalised cell number [2]: 1.12

O=C1OCCN1/N=C/c1ccc([N+](=O)[O-])o1
red/green cell ratio (normalised): 1.17 (inactive)
normalised cell number [1]: 0.95
normalised cell number [2]: 1.11

Cc1cc(-c2ccccc2)nnc1NCCN1CCOCC1
red/green cell ratio (normalised): 1.08 (inactive)
normalised cell number [1]: 1.01
normalised cell number [2]: 1.08

COc1cc2c3cc1Oc1cc(ccc1O)C[C@@H]1c4c(cc(OC)c(O)c4Oc4ccc(cc4)C[C@@H]3N(C)CC2)CC[N+]1(C)C
red/green cell ratio (normalised): 0.97 (inactive)
normalised cell number [1]: 1.08
normalised cell number [2]: 1.05

NCCCC(=O)O
red/green cell ratio (normalised): 0.83 (inactive)
normalised cell number [1]: 1.17
normalised cell number [2]: 0.97

CO/N=C1\CN(c2nc3c(cc2F)c(=O)c(C(=O)O)cn3C2CC2)CC1CN (stereo not given)
red/green cell ratio (normalised): 0.94 (inactive)
normalised cell number [1]: 1.32
normalised cell number [2]: 1.24
